Source: PubChem BioAssay (NCATS)
Records with an inconclusive call do not appear. A call without a number means that no potency is given here. Calls of active or inactive are those of the source. Calls follow the shape of the dose curve; as a rule, active = well fitted inhibition curve with a large enough effect; inconclusive = small, poorly fitted or top-dose-only effect; inactive = no such curve, though single readings can be large or run the other way.

Tested on: Zika virus NS2B-NS3 protease (unlinked complex)
Assay: Primary screen GU Rhodamine qHTS for Zika virus inhibitors: Unlinked NS2B-NS3 protease assay (AID 1347159); also: nearly all actives have a fitted effect of over 60% in size
Settings: Recombinant ZIKV NS2B-NS3 protease, Rhodamine110 substrate fluorescence; series mostly up to 107 µM
Method in brief: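 Percent inhibition derives from the 15-min fluorescence change (ex 480, em 540 nm), normalized to no-enzyme and no-inhibitor wells. Reactions contained 25 nM NS2B-NS3 complex and 1.5 microM substrate in 10 mM Tris-HCl pH 8.0.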
Potency is read from the fitted curve at half-maximal effect.

SMILES | Potency | activity change, negative = inhibition
CC1(C)CCCC2(C)C1C(O)C=C(CO)C2(O)C(=O)O (centres undefined) | inactive | –
C=CCc1ccc(O[C@@H]2O[C@H](CO[C@@H]3O[C@@H](C)[C@H](O)[C@@H](O)[C@H]3O)[C@@H](O)[C@H](O)[C@H]2O)cc1 | inactive | –
CC(=O)O[C@H]1CC[C@@]2(CI)C(=CC[C@@H]3[C@@H]2CC[C@]2(C)[C@@H]([C@H](C)CCCC(C)C)CC[C@@H]32)C1 | – | 13.5% [at 19.1 µM] (inactive)
C=C(C)[C@@H](C)[C@H]1O[C@]23C[C@]4(CO2)C(CCC2[C@@]5(C)CC[C@H](O[C@@H]6OC[C@H](O)[C@H](O[C@@H]7O[C@H](CO)[C@@H](O)[C@H](O)[C@H]7O)[C@H]6O[C@@H]6O[C@@H](CO)[C@H](O)[C@H]6O)C(C)(C)C5CC[C@]24C)C3[C@@](C)(O)[C@@H]1OC(C)=O (some centres undefined) | inactive | –
CC1OC(OC2C(O)C(C(=O)O)OC(OC3CCC4(C)C(CCC5(C)C4C=CC4=C6CC(C)(C)CC(O)C6(C)CCC45C)C3(C)C)C2OC2OCC(O)C(O)C2O)C(O)C(O)C1O (centres undefined) | 3.55 µM (active) | –
C=CC(C)(O)CC/C=C(\C)C(=O)OCC1OC(OC2CCC3(C)C(CCC4(C)C3CC=C3C5CC(C)(C)C(O)CC5(C(=O)O)CCC34C)C2(C)C)C(O)C(OC2OC(CO)C(O)C(OC3OC(CO)C(O)C(OC4OC(COC5OC(CO)C(O)C(O)C5O)C(O)C(O)C4O)C3O)C2O)C1O (centres undefined) | – | 5.91% [at 19.1 µM] (inactive)
Cc1c(-c2ccnn2C)cc(C(=O)NCc2ccc(S(C)(=O)=O)cn2)c(=O)n1-c1cccc(C(F)(F)F)c1 | inactive | –
CC(/C=C/C1(O)C(C)(C)CC(O)CC1(C)O)OC1OC(CO)C(O)C(O)C1O (centres undefined) | inactive | –
C[C@@H]1O[C@@H](OC[C@H]2O[C@@H](OCC3CCC4CC3C4(C)C)[C@H](O)[C@@H](O)[C@@H]2O)[C@H](O)[C@H](O)[C@H]1O (some centres undefined) | inactive | –
